# High-throughput results as filed in PubChem.
# Plk1 PBD FP: Plk1 (human) PBD binding inhibition; P53350; Plk1 PBD phosphopeptide binding, fluorescence polarization; inhibition, %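 (tested at about 20 µM)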; actives 0.13% (n = 97,000); in the data active means inhibition above about 34%, passing the limit was not always enough
# Target sequence (P53350 whole entry, looked up): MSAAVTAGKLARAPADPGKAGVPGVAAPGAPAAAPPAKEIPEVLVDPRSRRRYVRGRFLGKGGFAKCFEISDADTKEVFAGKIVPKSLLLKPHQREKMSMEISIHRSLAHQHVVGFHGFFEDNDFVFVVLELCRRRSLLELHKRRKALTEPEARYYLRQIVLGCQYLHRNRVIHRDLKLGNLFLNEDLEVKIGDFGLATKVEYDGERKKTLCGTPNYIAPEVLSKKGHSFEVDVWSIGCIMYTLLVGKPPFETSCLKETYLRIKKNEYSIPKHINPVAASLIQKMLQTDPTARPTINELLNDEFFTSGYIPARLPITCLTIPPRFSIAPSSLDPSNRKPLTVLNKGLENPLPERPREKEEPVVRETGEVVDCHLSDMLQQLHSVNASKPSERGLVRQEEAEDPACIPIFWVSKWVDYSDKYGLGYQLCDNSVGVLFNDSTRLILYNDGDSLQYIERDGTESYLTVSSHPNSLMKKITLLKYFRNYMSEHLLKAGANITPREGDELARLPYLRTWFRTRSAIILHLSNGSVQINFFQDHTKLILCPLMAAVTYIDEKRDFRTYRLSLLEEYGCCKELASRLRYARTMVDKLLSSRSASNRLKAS
# CYP2C19 activ: activators of human cytochrome P450 2C19; P33261; recombinant CYP2C19, luciferin-H EGE luminescence; stronger effect = higher value; 0 = fully inhibited enzyme, 1 = untreated enzyme; activation factor at 5 µM; 96,000 tested, under 10 active; AID 1025;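 active means activation factor of at least 2 at 5 µM in the primary screen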;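 further: 0 = wells with 2.5 mM tranylcypromine and 1 = vehicle-only wells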
# CYP2C9 inhib: inhibitors of human CYP2C9; CYP2C9 Supersomes, luciferin-H conversion, luminescence; inhibition, % at 5 µM; actives 20% (n = 96,000);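 active means blocking of liver enzyme CYP2C9 beyond about 50% at 5 µM, limit read from the data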
# PLK1 kinase inh: inhibitors of human PLK1 kinase | actives 0.53% (n = 97,000) | inhibition, % at 10 µM | recombinant PLK1 kinase, TR-FRET peptide phosphorylation | P53350;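 active means inhibition of 50% or more in the single-concentration screen; inactive means inhibition below 50%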;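 further: 0% = DMSO max control and 100% = H-89 dihydrochloride min control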
# CYP2C9 activ: activators of human CYP2C9; recombinant CYP2C9, luciferin-H conversion, luminescence; stronger effect = higher value; factor 1 = untreated enzyme, 0 = blocked; activation factor at 5 µM; actives 1.4% (n = 96,000); AID 1024;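 active means activation factor of 2 or more for CYP2C9 at a 5 µM dose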;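 further: 0 = sulfaphenazole-blocked wells and 1 = vehicle-only wells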
# CYP2C19 inh: human CYP2C19 inhibition. P33261. CYP2C19 Supersomes, luciferin-H EGE luminescence, 30 min. inhibition, % at 5 µM. actives 21% (n = 96,000). AID 778;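 active means CYP2C19 inhibition above a set limit at 5 µM in the primary screen, cut at about 50% in these data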;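 further: plate controls were negative control wells for no effect and 2.5 mM tranylcypromine positive control for full effect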
# Numbers without * were called inactive; . = no result shown. The list is not random: actives were taken first. Their share in the collection is about 28%.
SMILES,Plk1 PBD FP,CYP2C19 activ,CYP2C9 inhib,PLK1 kinase inh,CYP2C9 activ,CYP2C19 inh
CN(C)S(=O)(=O)c1ccc(C(=O)OCC(=O)c2ccc(OC(F)F)cc2OC(F)F)cc1,5,0.1,48,3,0.5,86*
Cc1ccc(OCC(=O)N2CCCCC2)c(Br)c1,6,0.1,-9,4,1.1,85*
COc1ccc(OC)c(C(c2nnnn2C2CCCC2)N2CCN(c3ccc(F)cc3)CC2)c1 (stereo not given),-3,0.2,63*,-8,0.4,81*
COc1ccc(S(=O)(=O)NCCc2csc(-c3cccnc3)n2)cc1,14,0.1,60*,2,0.4,93*
Cn1c(=O)n(C/C=C/c2ccccc2)c(=O)c2c1nc1n2CCCN1c1ccc(F)cc1,.,0.7,38,.,0.6,30
COc1ccc(OC)c(C(C)NC=O)c1 (stereo not given),9,1,-9,-14,1.1,-4
O=C(c1ccco1)N1CCN(c2ncnc3c2[nH]c2ccc(Br)cc23)CC1,-12,0,90*,0,0.1,96*
CCOC(=O)c1ccccc1NC(=O)CC(C)CC(=O)O (stereo not given),0,0.9,-13,-8,1.1,13
CCOC(=O)c1ccc(NC(=O)CCS(=O)(=O)c2ccc(Br)s2)cc1,14,0.7,51*,8,0.5,29
Cc1nc(N2CCN(Cc3ccccc3)CC2)nc2c1C(=O)CCC2,17,0.5,33,-15,0.7,55*
O=C(C1CCCN1S(=O)(=O)c1ccc(Cl)c(Cl)c1)N1CCOCC1 (stereo not given),5,1,-62,-7,1.6,-1
S=C(c1ccc(-c2ccc(Cl)cc2Cl)o1)N1CCCCC1,12,0.4,72*,-20,0.3,62*
O=C1CCCc2nn(-c3ccccc3)c(-c3ccncc3)c21,11,0.9,18,-11,0.8,7
COc1ccc(OC)c(CN2C(=O)c3ccccc3C2C(=O)NCc2cccnc2)c1 (stereo not given),.,0.4,51*,.,0.5,57*
C=CCN(CC=C)CC(O)Cn1c2ccccc2c2ccccc21 (stereo not given),22,0.3,30,5,0.7,73*
COc1ccc(C)cc1NC(=O)CN(c1ccc(F)cc1)S(C)(=O)=O,-16,0.7,65*,-3,0.3,31
NC(=O)c1oc2ccccc2c1NC(=O)C1CCCCC1,.,1,-172,.,2.7*,1
CCOC(=O)CSc1nnc(-c2ccccc2)o1,3,.,.,-7,.,.
CS(=O)(=O)N(CC(=O)N1CCN(c2ccccc2F)CC1)c1cccc(C(F)(F)F)c1,20,0.9,-74,10,1.7,7
O=C(Cc1ccc(-n2cccc2)cc1)NC1CCCCC1,-10,0.4,69*,-2,0.3,55*
CC12CCC(C(=O)NCCCn3ccnc3)(OC1=O)C2(C)C (stereo not given),-18,0.2,32,-14,0.7,76*
CCOC(=O)Cc1nnc(NC(=O)C(CC)Sc2nncn2C)s1 (stereo not given),.,1.1,-3,.,1,-14
Cc1cc(C)nc(N2CCCC(C(=O)Nc3ccc4nc(C)c(C)nc4c3)C2)n1 (stereo not given),-16,0.9,-17,21,1.2,5
COC(=O)C(C)Sc1nc2c(c(=O)n1-c1ccccc1)SCC2 (stereo not given),.,0.1,69*,.,0.3,89*
C=CCOC(=O)C1=C(C)Nc2nnnn2C1c1cc(OC)ccc1OC (stereo not given),.,0.3,51*,.,0.5,71*
SMILES,Plk1 PBD FP,CYP2C19 activ,CYP2C9 inhib,PLK1 kinase inh,CYP2C9 activ,CYP2C19 inh
CNC(=S)Nc1ccc(Nc2ccccc2)cc1,-20,0.6,40,-15,0.6,43
O=C(Nc1ccccc1)OCc1cc(-c2ccccc2Cl)on1,-28,1,0,-11,1,4
C/C(=N\Nc1nccnc1Cl)c1ccc([N+](=O)[O-])cc1,6,0.9,10,-9,0.9,14
Cc1cccc(Oc2ncc(-c3ccc(Cl)cc3)cn2)c1,16,1,-16,-11,1.2,-2
Nc1nonc1C(=O)NCCNCc1cc(Br)ccc1OCc1ccc(F)cc1,-3,0.7,25,-12,0.8,35
CCCS(=O)(=O)C(=C(Nc1ccccc1)Nc1ccccc1)S(=O)(=O)CCC,-1,1.2,-29,-3,1.3,-22
Cc1cccnc1NC1OC(=O)c2ccccc21 (stereo not given),6,1.1,-3,9,1,-15
CNC(=O)Nc1cccc(NC(=O)NC)n1,.,1,1,.,1,-1
COc1ccc(/C=N/NC(=O)c2cccc([N+](=O)[O-])c2)cc1OC(=O)c1ccc(C)cc1,-18,0.6,54*,-2,0.5,36
O=C(Nc1ccc(N2CCOCC2)cc1)Nc1ccc2nc(-c3ccco3)c(-c3ccco3)nc2c1,5,.,.,-5,.,.
O=C(NCC1CCCO1)C1c2ccccc2C(=O)N1C1CCCCCC1 (stereo not given),42,0.9,1,-12,1,8
CCN(CC)c1ccc(NC(=O)CCCCCN2C(=O)c3ccccc3C2=O)cc1,-9,0.8,76*,-9,0.2,19
O=C(NCc1ccc(Cl)cc1)c1ccc(Br)o1,8,0,59*,-11,0.4,95*
COc1ccccc1N1CCN(CCc2n[nH]c(=S)n2-c2ccccc2)CC1,.,1.2,-20,.,1.2,-21
Cc1ccn2cc(CCNS(=O)(=O)c3ccc(F)c(C(F)(F)F)c3)nc2c1,17,0.5,38,-3,0.6,49
N#C/C=C(/N)N1CCN(c2ccc(Cl)c(Cl)c2)CC1,18,0.7,28,5,0.7,33
Cc1ccccc1NC(=S)NCCC(c1ccccc1)c1ccccc1,-24,0.4,64*,-13,0.4,63*
CN(CC(=O)N1CCN(c2ccccc2)CC1)S(=O)(=O)c1cnc[nH]1,-32,0.1,100*,-16,0,92*
c1ccc(OCc2nc3ccccc3[nH]2)cc1,1,0.3,15,-12,0.8,74*
COc1ccccc1N1C(=O)CCC1(C#N)c1ccc(Br)cc1 (stereo not given),-2,0.4,69*,-5,0.3,59*
Cc1ccc(C)c(S(=O)(=O)Nc2ccccc2C(=O)Nc2cc(C)on2)c1,.,0.9,55*,.,0.4,10
COc1ccc(/C=N/Nc2nc3ccccc3o2)cc1O,-5,0.5,52*,-11,0.5,51*
